Most compounds without a hit are left out; they make up all but 3.4% or so of the library.
MITF inh: blocks human microphthalmia-associated transcription factor; O75030; AlphaScreen MITF homodimerization, bead proximity signal; inhibition, % at 2.6 µM; actives 0.91% (n = 650,000); in the data active = inhibition above about 50%;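 also: 0% = vehicle wells with protein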
FBW7 act: activators of human E3 ligase FBW7. actives 0.13% (n = 650,000). AID 1259310. AlphaScreen FBW7–phospho-cyclin E peptide binding, activator screen. Q969H0. normalized activity (activation), % at 26.1 µM; in the data active = normalized activity above about 1.9%;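 also: purified mutant Fbw7 with reduced substrate affinity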
GPR151 ag: activators of human GPR151; Q8TDV0; PathHunter beta-arrestin GPR151 cells, luminescence; activation, % at 11.2 µM; actives 1% (n = 650,000); in the data active = activation above about 4.9%;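 also: 0% = median of compound wells and 100% = cells with positive control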
Target sequence (Q8TDV0 whole entry, looked up): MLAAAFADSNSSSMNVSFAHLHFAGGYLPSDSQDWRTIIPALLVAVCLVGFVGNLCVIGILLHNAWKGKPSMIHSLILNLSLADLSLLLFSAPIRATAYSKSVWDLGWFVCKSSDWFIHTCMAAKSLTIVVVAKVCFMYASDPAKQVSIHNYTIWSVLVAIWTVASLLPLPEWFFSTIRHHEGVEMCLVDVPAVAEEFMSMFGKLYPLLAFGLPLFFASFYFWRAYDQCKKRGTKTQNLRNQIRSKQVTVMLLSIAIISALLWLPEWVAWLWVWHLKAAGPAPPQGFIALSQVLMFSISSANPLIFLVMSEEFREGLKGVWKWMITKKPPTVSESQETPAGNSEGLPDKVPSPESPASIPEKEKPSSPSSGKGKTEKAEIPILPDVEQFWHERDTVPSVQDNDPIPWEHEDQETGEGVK
TEAD-YAP inh: TEAD-YAP interaction inhibition; actives 1.4% (n = 640,000); HEK-TIYL cells, TEAD-Gal4/YAP UAS-luciferase luminescence; inhibition, % at 9.12 µM; in the data active = inhibition above about 32%;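 also: 0% = median of test compound wells and 100% = reference inhibitor wells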
Numbers without * were called inactive.

`Clc1ccc(-c2cc3c(nn2)Nc2ccccc2N3)cc1` gave MITF inh 8, FBW7 act 0, GPR151 ag -5 and TEAD-YAP inh 86*.
`COc1cccc(/C=N/NC(=O)c2nnn(-c3nonc3N)c2C)c1O` gave MITF inh 5, FBW7 act 0, GPR151 ag 1 and TEAD-YAP inh 75*.
O=C1CCC/C(=N\NC(=O)c2cc(-c3ccncc3)nc3ccccc23)C1 was read as MITF inh -5, FBW7 act 0, GPR151 ag 2 and TEAD-YAP inh 26.
`Fc1ccc(CNc2nccn3c(-c4ccsc4)cnc23)cc1` gave MITF inh -13, FBW7 act 0, GPR151 ag 1 and TEAD-YAP inh -13.
For CC(=O)Nc1ccc(S(=O)(=O)Nn2cnnc2)cc1 the results were MITF inh -16, FBW7 act 0, GPR151 ag -1 and TEAD-YAP inh 7.
For CCCCN1C=CC(=C2C(=O)c3ccccc3C2=O)C=C1 the results were MITF inh 18, FBW7 act 1, GPR151 ag -8 and TEAD-YAP inh 96*.
`COc1ccc(N2C(N)=C(C#N)C(c3cc(OC)c(OC)c(OC)c3)C3=C2CCCC3=O)cc1` (stereo not drawn) gave MITF inh 8, FBW7 act 0, GPR151 ag 1 and TEAD-YAP inh 54*.
`CCCC(=O)Nc1cc(-c2nn3c(C)nnc3s2)ccc1C` gave MITF inh -14, FBW7 act 0, GPR151 ag -1 and TEAD-YAP inh 2.
For Cc1cc(Nc2ccc(N3CCOCC3)cc2)nc(Nc2ccccc2)n1 the results were MITF inh 4, FBW7 act 0, GPR151 ag 4 and TEAD-YAP inh 66*.
For CC1=NNC(=O)C(CC(=O)Nc2ccc(I)cc2)C1 (stereo not drawn) the results were MITF inh 14, FBW7 act 0, GPR151 ag 0 and TEAD-YAP inh 3.
Screening COc1ccc(-c2nc3ncnc(Nc4cc(OC)c(OC)c(OC)c4)c3[nH]2)cc1 returned MITF inh 4, FBW7 act 0, GPR151 ag -3 and TEAD-YAP inh 50*.
`CCC(Sc1nnc2c3ccccc3n(C)c2n1)C(=O)Nc1ccc(S(N)(=O)=O)cc1` (stereo not drawn) gave MITF inh -3, FBW7 act 0, GPR151 ag 1 and TEAD-YAP inh -5.
`CCCc1cc2c(=O)c(-c3ccc(C(=O)OCC)o3)c(C)oc2cc1O` gave MITF inh 1, FBW7 act 0, GPR151 ag 1 and TEAD-YAP inh 5.
O=C(O)c1cc(S(=O)(=O)Nc2ccc3c(c2)OCCO3)c(Cl)cc1Cl was read as MITF inh 5, FBW7 act 0, GPR151 ag 1 and TEAD-YAP inh 36*.
Screening N#Cc1ccc(-c2ccc(OCC(=O)Nc3ccc(Br)cn3)cc2)cc1 returned MITF inh -11, FBW7 act 0, GPR151 ag -1 and TEAD-YAP inh -13.
NN1C(=O)/C(=C\c2ccco2)SC1=S was read as MITF inh 75*, FBW7 act 0, GPR151 ag -1 and TEAD-YAP inh 2.
`CCN(CC)CCCNc1nc2ccccc2c2nc(-c3cccnc3)nn12` gave MITF inh 12, FBW7 act 0, GPR151 ag 0 and TEAD-YAP inh 49*.
For CC1(C)CC(=O)C2=C(C1)N(c1ccc(Br)cc1)C(N)=C(C#N)C2c1ccccc1 (stereo not drawn) the results were MITF inh -2, FBW7 act 0, GPR151 ag 1 and TEAD-YAP inh -8.
COc1ccc(C(=O)Nc2ccnn2C2CCN(Cc3ccon3)CC2)cc1 was read as MITF inh 2, FBW7 act 0, GPR151 ag -1 and TEAD-YAP inh 14.
COc1ccc(C2/C(=C(\O)c3ccc(C)cc3)C(=O)C(=O)N2c2nc3ccccc3s2)c(OC)c1 (stereo not drawn) was read as MITF inh -10, FBW7 act 0, GPR151 ag -1 and TEAD-YAP inh 41*.
O=C1OC(c2cccc(I)c2)=N/C1=C\c1ccc(Cl)cc1 was read as MITF inh 5, FBW7 act 0, GPR151 ag 2 and TEAD-YAP inh 11.
CCOc1ccccc1NC(=O)c1cc2c(CO)cnc(C)c2oc1=N was read as MITF inh -6, FBW7 act 0, GPR151 ag 0 and TEAD-YAP inh -6.
`CNS(=O)(=O)c1ccccc1Nc1cc(Nc2ccc3c(c2)CCC(=O)N3)ncc1C(F)(F)F` gave MITF inh -5, FBW7 act 0, GPR151 ag 0 and TEAD-YAP inh 93*.
`O=S(=O)(Nc1ccc(Cl)c2cccnc12)c1ccccc1` gave MITF inh 18, FBW7 act 0, GPR151 ag -1 and TEAD-YAP inh 53*.
Screening CCC(=O)N1CCCC(c2nnc(-c3ccccc3F)s2)C1 (stereo not drawn) returned MITF inh 6, FBW7 act 0, GPR151 ag -6 and TEAD-YAP inh 74*.
Screening Cc1c(C(=O)O)ccc2c1N[C@@H](c1ccc(F)cc1)[C@H]1CC=C[C@@H]21 returned MITF inh 64*, FBW7 act -1, GPR151 ag 0 and TEAD-YAP inh -12.
`O=C(Nc1ccc(Cc2ccncc2)cc1)c1ccc(Oc2ccc(C(=O)Nc3ccc(Cc4ccncc4)cc3)cc2)cc1` gave MITF inh 6, FBW7 act 0, GPR151 ag 0 and TEAD-YAP inh 62*.
Screening O=C(Nc1ccc2c(c1)CN(S(=O)(=O)c1cccnc1)CC2)c1ccccc1Cl returned MITF inh -6, FBW7 act 0, GPR151 ag 3 and TEAD-YAP inh 46*.
For COC(=O)C1=CN(Cc2ccc(OC)c(OC)c2)C=C(C(=O)OC)C1c1ccc(Br)cc1 the results were MITF inh 4, FBW7 act 1.9*, GPR151 ag -2 and TEAD-YAP inh 3.
CC(C)(C)OC(=O)N1CCC(Nc2ccnc(Cl)n2)CC1 was read as MITF inh 5, FBW7 act 0, GPR151 ag 1 and TEAD-YAP inh 35*.
Cc1ccc(NC(=O)c2c(N)sc3c2CCCC3)cc1 was read as MITF inh 22, FBW7 act 0, GPR151 ag 0 and TEAD-YAP inh -4.
CCOC(=O)C1=C(C)NC2=C(C(=O)CC(C)(C)C2)C1c1cc(Br)c(O)c(OC)c1 (stereo not drawn) was read as MITF inh 4, FBW7 act 0, GPR151 ag 0 and TEAD-YAP inh 6.
Screening COCCNC(=O)c1ccc(N2CCN(c3ccccn3)CC2)c([N+](=O)[O-])c1 returned MITF inh 21, FBW7 act 0, GPR151 ag 0 and TEAD-YAP inh -3.
O=C(Nc1ccc2c(c1)CN(C(=O)c1ccco1)CC2)c1cccc2ccccc12 was read as MITF inh 3, FBW7 act 0, GPR151 ag 0 and TEAD-YAP inh 45*.
Screening Cc1cc2nc(C3CCCCN3C(=O)CCc3c(C)noc3C)[nH]c2cc1C (stereo not drawn) returned MITF inh -4, FBW7 act 0, GPR151 ag 0 and TEAD-YAP inh 0.
Screening Cc1cc(Nc2ccccc2)nc(Nc2ccc(-n3ccnc3)cc2)n1 returned MITF inh -2, FBW7 act 0, GPR151 ag 4 and TEAD-YAP inh -1.
